Molecules are shown by their SMILES. Values joined by “and” are separate entries in the source; they are usually repeats but may differ in a detail not shown here. Equal values may be shown once. Results filed as inconclusive are left out. A structure can be active in one record and inactive in another. Active and inactive are the calls of the source. Rule for the calls, unless noted: active = hit-call score of the fitted dose curve at least 0.9, where 1 is the maximum; inconclusive = response in the unintended direction; inactive = score below 0.9.

Assay [1] addresses mouse Estrogen Receptor alpha (Era), Esr1 (gene 13982) (UniProt P19785). As to the kind of experiment: NVS_NR_mERa: NovaScreen (NVS) Nuclear Receptor Binding Assay for mouse Estrogen Receptor alpha (Era) (AID 2283378).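 Note: hit means loss of bound radioligand signal relative to DMSO.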 A digest of the protocol:
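Filter radiodetection of radioligand displacement from extracted receptor protein, measured 18 h post-dose. Single 25 uM concentration in duplicate initially, with concentration-series follow-up. Binding loss fitted relative to DMSO.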

The target in assay [2] is Estrogen receptor beta (Homo sapiens) (UniProt Q92731). As to the kind of experiment: OT_ER_ERbERb_1440: Odyssey Thera (OT) 24-hour HEK293T Protein-Complementation Assay for Estrogen Receptor-beta/-beta Homodimer (AID 2283380).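 Note: scored as signal increase over DMSO baseline for both agonists and antagonists.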 A digest of the protocol:
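HEK293T cells stably expressing ER beta LBD (aa 310-547) homodimer fragment-complementation reporter, dosed 24 h. Cells formaldehyde-fixed, Draq5-stained; gain in nuclear (agonist) or nuclear plus cytoplasmic (antagonist) fluorescence versus DMSO read by laser scanning cytometry.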

Assay [3] has as its target Estrogen receptor (Homo sapiens) (UniProt P03372). As to the kind of experiment: OT_ERa_GFPERaERE_0480: Odyssey Thera (OT) 8-hour HeLa Transcription Induction Assay for Estrogen Receptor (AID 2283381; active = hit-call score of the fitted dose curve at least 0.9, where 1 is the maximum; inactive = score below 0.9). The essentials:
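Fluorescent reporter signal, imaged by microscopy and scored with image-analysis algorithms, was taken 8 h after chemical dosing of HeLa cells; activity was fitted upward relative to DMSO.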

For assay [4] the target is unchanged. As to the kind of experiment: OT_ERa_GFPERaERE_0120: Odyssey Thera (OT) 2-hour HeLa Transcription Induction Assay for Estrogen Receptor (AID 2283382). A digest of the protocol: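 HeLa, 384-well, 2 h chemical exposure; GFP reporter induction (ERE), fluorescence microscopy; high content image analysis; positive fitting direction vs DMSO.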
Assay [5] deals with Bile acid receptor (Homo sapiens) (UniProt Q96RI1). As to the kind of experiment: OT_FXR_FXRSRC1_0480: Odyssey Thera (OT) 8-hour HEK293T Protein-Complementation Assay for Farnesoid X receptor/SRC-1 Co-activator (AID 2283383). The essentials:
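Human kidney HEK293T cells carried FXR/SRC-1 fragment-complementation constructs. Compounds were added and incubated 8 h. Reporter reassembly upon receptor–co-activator interaction was then quantified by fluorescence, with curves fitted in the positive direction relative to DMSO.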

For assay [6], the target named is Retinoic acid receptor RXR-alpha (Homo sapiens) (UniProt P19793). As to the kind of experiment: OT_NURR1_NURR1RXRa_0480: Odyssey Thera (OT) 8-hour HEK293T Protein Complementation Assay for Nurr1/retinoid X receptor (RXR) (AID 2283385). The essentials:
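8 h compound exposure, HEK293T; Nurr1/RXRα fragment complementation; fluorescence intensity; positive fitting direction vs DMSO baseline.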

For assay [7], the target named is Peroxisome proliferator-activated receptor gamma (Homo sapiens) (UniProt P37231). As to the kind of experiment: OT_PPARg_PPARgSRC1_0480: Odyssey Thera (OT) 8-hour Protein-Complementation Assay for Peroxisome Proliferator-activated Receptor Gamma / SRC-1 Co-activator (AID 2283387).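 Note: nuclear to cytoplasmic split Venus YFP fluorescence ratio reporting PPARg SRC-1 interaction.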 A digest of the protocol: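 Split-YFP (IFP1/IFP2) PPARg/SRC-1 reporter, HEK293T, 37 °C, 5% CO2; 8 h compound; formaldehyde fix + Draq5; high-content imaging, N/C ratio, ≥350 cells/image, positive direction vs DMSO.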
Chain of Peroxisome proliferator-activated receptor gamma (Homo sapiens) (P37231 whole entry, looked up, the tested form may be a part): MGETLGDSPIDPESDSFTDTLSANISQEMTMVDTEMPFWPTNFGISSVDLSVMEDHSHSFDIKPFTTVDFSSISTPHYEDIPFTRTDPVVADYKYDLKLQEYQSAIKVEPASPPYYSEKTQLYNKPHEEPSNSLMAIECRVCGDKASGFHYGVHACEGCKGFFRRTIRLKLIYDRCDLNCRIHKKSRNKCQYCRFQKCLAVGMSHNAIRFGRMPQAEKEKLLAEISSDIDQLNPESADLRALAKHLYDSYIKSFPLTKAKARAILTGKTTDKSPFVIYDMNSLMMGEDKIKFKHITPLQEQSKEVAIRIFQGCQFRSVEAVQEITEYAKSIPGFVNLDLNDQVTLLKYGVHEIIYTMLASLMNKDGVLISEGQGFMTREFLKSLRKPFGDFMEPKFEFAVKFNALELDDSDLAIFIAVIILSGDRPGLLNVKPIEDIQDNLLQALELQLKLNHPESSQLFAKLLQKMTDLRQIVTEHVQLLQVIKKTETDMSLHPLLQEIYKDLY

Assay [8] concerns the target Retinoic acid receptor RXR-alpha (Homo sapiens) (UniProt P19793). As to the kind of experiment: OT_NURR1_NURR1RXRa_1440: Odyssey Thera (OT) 24-hour HEK293T Protein Complementation Assay for Nurr1/retinoid X receptor (RXR) (AID 2283386). A digest of the protocol: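 Interaction of Nurr1 with RXRα brings fused reporter fragments together in human HEK293T cells, restoring a functional reporter. Fluorescence intensity is measured 24 h after chemical treatment, and values are analysed in the positive direction against DMSO.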

Assay [9] is described as follows: CEETOX_H295R_11DCORT: CeeTox H295R High-throughput Steroidogenesis Assay for 11-Deoxycortisol (11DCORT) (AID 2283432; active = hit-call score of the fitted dose curve at least 0.9, where 1 is the maximum; inactive = score below 0.9;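 for AC50: 11-deoxycortisol secreted into the medium measured by LC-MS/MS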). The settings on record: actives raise or lower the signal. A digest of the protocol:
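Steroidogenesis in human H295R cells: 48 h chemical exposure after forskolin priming, 11-deoxycortisol measured by LC-MS/MS.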

Assay [10] is described as follows: CEETOX_H295R_OHPREG: CeeTox H295R High-throughput Steroidogenesis Assay for OH-Pregnenolone (OHPREG) (AID 2283434; active = hit-call score of the fitted dose curve at least 0.9, where 1 is the maximum; inactive = score below 0.9). The settings on record: actives raise or lower the signal. A digest of the protocol: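 H295R cells pre-stimulated 48 h with 10 uM forskolin, then exposed 48 h to chemical in 0.1% DMSO. 17alpha-hydroxypregnenolone in medium quantified by MTBE extraction and HPLC-MS/MS; bidirectional fit versus DMSO, viability checked by MTT.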

Assay [11] in a line: CEETOX_H295R_OHPROG: CeeTox H295R High-throughput Steroidogenesis Assay for OH-Progesterone (OHPROG) (AID 2283435; active = hit-call score of the fitted dose curve at least 0.9, where 1 is the maximum; inactive = score below 0.9;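 for AC50: 17alpha-hydroxyprogesterone secreted into medium measured by HPLC-MS/MS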). The settings on record: actives raise or lower the signal. The essentials:
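H295R, 10 uM forskolin prestim 48 h; cmpd in 0.1% DMSO 48 h; medium MTBE-extracted, HPLC-MS/MS for OH-progesterone; 7-pt std curve; bidirectional fit vs DMSO; MTT viability, chemicals diluted until viability >/=70%.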

Assay [12] can be described thus: CEETOX_H295R_ANDR: CeeTox H295R High-throughput Steroidogenesis Assay for Androstenedione (ANDR) (AID 2283436; active = hit-call score of the fitted dose curve at least 0.9, where 1 is the maximum; inactive = score below 0.9). The settings on record: actives raise or lower the signal. A digest of the protocol:
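H295R cells, following OECD 456 with minor changes, exposed to chemicals for 48 h. Androstenedione in the medium was quantified by HPLC-MS/MS after MTBE extraction. Fitting was bidirectional versus DMSO; chemicals were diluted until MTT viability was ≥70%.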

Assay [13] in a line: CEETOX_H295R_CORTIC: CeeTox H295R High-throughput Steroidogenesis Assay for Corticosterone (CORTIC) (AID 2283437; active = hit-call score of the fitted dose curve at least 0.9, where 1 is the maximum; inactive = score below 0.9;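 note: human H295R adrenal cells prestimulated with forskolin before chemical exposure; corticosterone secreted into medium quantified by mass spectrometry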). The settings on record: actives raise or lower the signal. A digest of the protocol: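 H295R adrenal cells prestimulated 48 hours with 10 uM forskolin, then exposed 48 hours to chemical in 0.1% DMSO. Corticosterone in medium measured by HPLC-MS/MS after MTBE extraction; MTT viability in the same wells; bidirectional fit versus DMSO.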

Assay [14] in a line: CEETOX_H295R_CORTISOL: CeeTox H295R High-throughput Steroidogenesis Assay for Cortisol (AID 2283438; active = hit-call score of the fitted dose curve at least 0.9, where 1 is the maximum; inactive = score below 0.9;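 note: cortisol secreted into medium quantified by LC-MS/MS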). The settings on record: actives raise or lower the signal. The essentials: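 Forskolin 10 uM 48 h prestim → test cmpd in DMSO (0.1% final) 48 h → medium MTBE-extracted → LC-MS/MS cortisol vs 7-pt std curve. Gain/loss of signal fitted vs DMSO. MTT viability in same wells.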

Assay [15] can be described thus: CEETOX_H295R_DOC: CeeTox H295R High-throughput Steroidogenesis Assay for DOC (AID 2283439; active = hit-call score of the fitted dose curve at least 0.9, where 1 is the maximum; inactive = score below 0.9). The settings on record: actives raise or lower the signal. The essentials: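 Readout: 11-deoxycorticosterone in culture medium by reverse-phase C18 HPLC with ESI+ tandem MS after MTBE extraction. Cells: H295R, forskolin-primed (10 uM, 48 h), chemical-treated 48 h; DMSO 0.1% final. Activity fitted bidirectionally versus DMSO.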

The nature of assay [16]: CEETOX_H295R_ESTRADIOL: CeeTox H295R High-throughput Steroidogenesis Assay for Estradiol (AID 2283440; active = hit-call score of the fitted dose curve at least 0.9, where 1 is the maximum; inactive = score below 0.9;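 note: estradiol secreted into medium quantified by LC-MS/MS after dansyl derivatisation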). The settings on record: actives raise or lower the signal. A digest of the protocol:
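Estradiol in spent medium measured by LC-MS/MS after dansyl chloride derivatisation. Forskolin-primed (10 uM, 48 h) human adrenal H295R cells received test chemical 48 h at 0.1% DMSO; concentrations lowered until MTT viability >/=70%.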

The nature of assay [17]: CEETOX_H295R_ESTRONE: CeeTox H295R High-throughput Steroidogenesis Assay for Estrone (AID 2283441; active = hit-call score of the fitted dose curve at least 0.9, where 1 is the maximum; inactive = score below 0.9;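 note: estrone secreted into medium measured by LC-MS/MS after dansyl derivatization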). The following applies: actives raise or lower the signal. The essentials: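 H295R cells prestimulated 48 h with 10 uM forskolin, then exposed 48 h to chemicals in 0.1% DMSO final; estrone in medium extracted with MTBE, dansyl-derivatized, quantified by HPLC-MS/MS; bidirectional fitting versus DMSO, viability by MTT.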

Assay [18] concerns the target Bile acid receptor (Homo sapiens) (UniProt Q96RI1). As to the kind of experiment: OT_FXR_FXRSRC1_1440: Odyssey Thera (OT) 24-hour HEK293T Protein-Complementation Assay for Farnesoid X receptor/SRC-1 Co-activator (AID 2283384). A digest of the protocol:
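Compounds are applied to human kidney HEK293T cells expressing bait and prey fused to reporter protein fragments; after 24 h, reconstituted reporter fluorescence is measured. Activity is fitted as signal gain over DMSO.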

In assay [19] the target is Peroxisome proliferator-activated receptor gamma (Homo sapiens) (UniProt P37231). As to the kind of experiment: OT_PPARg_PPARgSRC1_1440: Odyssey Thera (OT) 24-hour Protein-Complementation Assay for Peroxisome Proliferator-activated Receptor Gamma/ SRC-1 Co-activator (AID 2283388).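 Note: nuclear to cytoplasmic ratio of reconstituted Venus YFP fluorescence in fixed imaged cells.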 A digest of the protocol:
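Readout is the 488 nm N/C fluorescence ratio from fixed, Draq5-stained HEK293T cells after 24 h compound exposure. Cells carried transiently transfected PPARg and SRC-1 fused to Venus fragments, transfected 48 h before treatment.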

Chain of Retinoic acid receptor RXR-alpha (Homo sapiens) (P19793 whole entry, looked up, the tested form may be a part): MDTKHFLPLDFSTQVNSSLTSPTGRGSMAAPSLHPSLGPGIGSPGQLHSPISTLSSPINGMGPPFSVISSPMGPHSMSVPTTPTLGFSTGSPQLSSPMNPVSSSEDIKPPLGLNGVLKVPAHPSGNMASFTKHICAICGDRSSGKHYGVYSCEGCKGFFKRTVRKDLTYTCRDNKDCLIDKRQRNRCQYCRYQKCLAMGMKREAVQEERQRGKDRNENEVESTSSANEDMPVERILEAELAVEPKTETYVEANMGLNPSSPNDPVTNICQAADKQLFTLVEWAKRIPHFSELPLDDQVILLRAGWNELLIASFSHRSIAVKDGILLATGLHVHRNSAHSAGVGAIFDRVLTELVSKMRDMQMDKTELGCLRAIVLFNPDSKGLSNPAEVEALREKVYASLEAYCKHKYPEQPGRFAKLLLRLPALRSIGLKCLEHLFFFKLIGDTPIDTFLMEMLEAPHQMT
Chain of Estrogen receptor beta (Homo sapiens) (Q92731 whole entry, looked up, the tested form may be a part): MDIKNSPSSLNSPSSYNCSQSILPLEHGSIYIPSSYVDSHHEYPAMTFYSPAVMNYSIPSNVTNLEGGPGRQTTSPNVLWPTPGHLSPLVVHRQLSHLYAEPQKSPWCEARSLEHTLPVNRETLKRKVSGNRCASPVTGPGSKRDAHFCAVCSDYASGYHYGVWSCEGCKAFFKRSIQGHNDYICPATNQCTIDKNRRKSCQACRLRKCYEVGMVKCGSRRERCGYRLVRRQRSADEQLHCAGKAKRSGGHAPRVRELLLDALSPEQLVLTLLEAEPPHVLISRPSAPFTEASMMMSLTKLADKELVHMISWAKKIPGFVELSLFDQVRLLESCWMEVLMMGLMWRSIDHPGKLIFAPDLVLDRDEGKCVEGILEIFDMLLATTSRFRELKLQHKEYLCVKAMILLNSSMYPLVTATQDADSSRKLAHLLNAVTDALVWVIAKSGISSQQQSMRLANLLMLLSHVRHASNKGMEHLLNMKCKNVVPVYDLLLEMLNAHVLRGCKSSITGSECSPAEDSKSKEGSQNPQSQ
Chain of Bile acid receptor (Homo sapiens) (Q96RI1 whole entry, looked up, the tested form may be a part): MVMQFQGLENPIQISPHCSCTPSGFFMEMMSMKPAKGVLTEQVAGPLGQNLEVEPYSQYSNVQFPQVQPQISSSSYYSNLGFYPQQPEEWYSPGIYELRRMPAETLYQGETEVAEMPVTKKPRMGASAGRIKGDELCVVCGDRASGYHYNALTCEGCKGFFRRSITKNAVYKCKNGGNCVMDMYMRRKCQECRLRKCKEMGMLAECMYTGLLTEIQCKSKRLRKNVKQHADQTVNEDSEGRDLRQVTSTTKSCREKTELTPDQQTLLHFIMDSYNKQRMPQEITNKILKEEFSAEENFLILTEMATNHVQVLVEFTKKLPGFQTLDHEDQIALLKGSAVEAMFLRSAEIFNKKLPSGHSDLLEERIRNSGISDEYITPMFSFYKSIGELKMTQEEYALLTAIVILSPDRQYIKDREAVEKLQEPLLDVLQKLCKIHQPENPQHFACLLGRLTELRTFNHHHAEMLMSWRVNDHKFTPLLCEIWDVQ
Chain of Estrogen receptor (Homo sapiens) (P03372 whole entry, looked up): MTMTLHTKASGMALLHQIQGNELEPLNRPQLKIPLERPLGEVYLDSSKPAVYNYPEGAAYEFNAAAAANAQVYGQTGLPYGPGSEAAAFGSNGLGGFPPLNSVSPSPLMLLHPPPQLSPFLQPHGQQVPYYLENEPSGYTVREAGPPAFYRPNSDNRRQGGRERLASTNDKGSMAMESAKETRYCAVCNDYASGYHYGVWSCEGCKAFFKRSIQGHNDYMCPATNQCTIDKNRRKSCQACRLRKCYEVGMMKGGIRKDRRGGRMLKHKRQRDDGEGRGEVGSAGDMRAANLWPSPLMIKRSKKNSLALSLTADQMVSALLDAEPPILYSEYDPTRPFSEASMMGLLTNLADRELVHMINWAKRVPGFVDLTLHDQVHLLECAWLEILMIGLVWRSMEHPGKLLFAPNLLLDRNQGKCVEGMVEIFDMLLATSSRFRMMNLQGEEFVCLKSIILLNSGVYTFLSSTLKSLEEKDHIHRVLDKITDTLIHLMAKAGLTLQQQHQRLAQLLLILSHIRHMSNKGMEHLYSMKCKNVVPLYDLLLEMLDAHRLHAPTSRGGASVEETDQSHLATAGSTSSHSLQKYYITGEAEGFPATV
Chain of mouse Estrogen Receptor alpha (Era), Esr1 (gene 13982) (P19785 whole entry, looked up): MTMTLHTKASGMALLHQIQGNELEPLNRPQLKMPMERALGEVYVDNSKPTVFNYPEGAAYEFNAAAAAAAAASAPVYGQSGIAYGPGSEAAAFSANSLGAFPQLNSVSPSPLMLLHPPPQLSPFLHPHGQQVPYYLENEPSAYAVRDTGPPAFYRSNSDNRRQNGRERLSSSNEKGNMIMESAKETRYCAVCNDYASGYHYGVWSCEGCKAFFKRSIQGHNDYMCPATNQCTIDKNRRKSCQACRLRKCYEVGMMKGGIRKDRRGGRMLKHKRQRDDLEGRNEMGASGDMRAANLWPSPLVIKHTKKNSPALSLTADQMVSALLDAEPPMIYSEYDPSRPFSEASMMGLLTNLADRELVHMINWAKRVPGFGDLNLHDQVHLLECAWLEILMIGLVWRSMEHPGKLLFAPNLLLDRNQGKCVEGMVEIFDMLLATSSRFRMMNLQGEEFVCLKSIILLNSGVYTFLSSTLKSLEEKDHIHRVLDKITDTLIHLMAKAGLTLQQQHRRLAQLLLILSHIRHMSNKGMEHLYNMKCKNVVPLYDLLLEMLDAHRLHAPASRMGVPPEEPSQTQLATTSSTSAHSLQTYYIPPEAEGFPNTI

Take `CC(C)C(=O)Nc1ccc([N+](=O)[O-])c(C(F)(F)F)c1`: the result in assay [1], in [2], in assay [3], in assay [4], in assay [5] and in [6] was inactive. Also, in assay [7], the result was inactive.

In the case of `CCOC(N)=O`, the call in assay [1], in assay [3], in assay [4], in [6] and in assay [8] was inactive.

As for `C=CCc1cc(S(=O)(=O)c2ccc(O)c(CC=C)c2)ccc1O`, the AC50 in [1] was 14.6 µM (active); in assay [9], 6.4 µM (active); in [10], 12.4 µM (active); in [11] it was 0.165 µM (active); in assay [13], 0.0971 µM (active); in assay [14] it was 5.57 µM (active). The half-maximal activity concentration (AC50) in assay [15] is 0.673 µM (active). In addition, the call in assay [2], in assay [3], in assay [4], in assay [7], in assay [12] and in assay [16] was inactive. Also, the compound was classed as inactive in [17].

With `O=C(O)c1ccc2c(c1)nc(C(=O)NC1CCN(C3CC3)CC1)n2Cc1cc(-c2ccc(Cl)s2)on1`, the outcome in assay [2], in [3], in [4], in assay [5], in [18] and in [6] was inactive. For the same compound, the compound was called inactive in assay [8] and in assay [7].

For the compound `c1ccc(C(O[C@@H]2CCCN(CCc3ccc4c(c3)OCO4)C2)c2ccccc2)cc1`, the AC50 in assay [1] is 25 µM (active); in assay [2], 38.5 µM (active); in assay [6], 89 µM (active); in assay [8], 77.7 µM (active) and 81.9 µM (active). Besides, the result in [3], in [4], in [6], in assay [7] and in [19] was inactive.

On to `C[C@]12C=CC(=O)C=C1CC[C@H]1[C@@H]3C[C@@H](O)[C@](O)(C(=O)CO)[C@@]3(C)C[C@H](O)[C@@]12F`, for which the outcome in [1], in assay [3], in assay [4], in [6], in assay [8] and in assay [7] was inactive. Besides, the call in assay [19], in [9], in [10], in assay [11] and in assay [14] was inactive. Besides, the AC50 in [13] is 19.8 µM (active); in [15], 11.2 µM (active).

Take `NC(=O)N(O)[C@@H]1COc2cc(OCc3ccccc3)ccc21`: the compound was called inactive in [2], in [3], in [4], in assay [5], in assay [18] and in assay [6]. Besides, the result in [8], in assay [7] and in assay [19] was inactive.

As a reminder, the AC50 is the concentration at which the activity in the assay is half-maximal.

The values above are taken from PubChem BioAssay (EPA / NIEHS).
